# DT40 TDP1 CPT: qHTS for Inhibitors of human tyrosyl-DNA phosphodiesterase 1 (TDP1): qHTS in cells in presence of CPT | Potency, µM (series often up to 46.2 µM), hits mostly inhibitors | chicken DT40 Tdp1-/-;hTDP1 cells + 20 nM CPT, ATP luminescence, 48 h | hit rate 12% among 420,000; also: nearly all actives have a fitted effect of over 55% in size
#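 Chicken DT40 Tdp1-/- cells complemented with human TDP1, 400 cells/well, exposed to compounds plus 20 nM camptothecin for at least 48 h at 37 C; viability read as ATP content by CellTiter-Glo luminescence.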
# TGFb inhibitor: qHTS for Inhibitors of TGF-b; AID 588855, 2011; Potency, µM (doses to about 46.1 µM), usual class: inhibitors; hit rate 1.2% among 410,000; HepG2 CAGA-GFP TGF-b/SMAD3 reporter, GFP fluorescence, 18 h; TGF-beta stimulated, 500 pg/mL final; also: nearly all actives have a fitted effect of over 65% in size
#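 HEPG2 CAGA-GFP, 1000 cells/well; 2 h settle, 37 C; cpd via pin tool; TGF-b 500 pg/mL final; 18 h, 37 C; GFP imaging ex488/em500-530; %Activity normalised to -TGF-b and +DMSO controls; CRC fit, curve class.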
# S2 tox: Viability Counterscreen for Primary qHTS for Inhibitors of ATXN expression. S2 cells (HEK-293 line with an ATXN2-luciferase reporter) viability, CellTiter-Fluor protease fluorescence, 24 h. Potency, µM (highest dose often 56.7 µM), hits mostly cytotoxic. hit rate 0.49% among 400,000. AID 651635, 2014; also: nearly all actives have a fitted effect of over 40% in size
# HepG2 tox: qHTS for Inhibitors of TGF-b: Cytotox Counterscreen; hit rate 0.76% among 410,000; Potency, µM (series often up to 46.1 µM), hits mostly cytotoxic; AID 588856, 2011; HepG2 CAGA-GFP viability, ATP luminescence, 18 h
#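 CellTiter-Glo luminescence gave cytotoxicity after 18 hours at 37 degrees C. The cells were HepG2 CAGA-GFP in 1% FBS DMEM, stimulated with 500 pg/mL TGF-beta after compound addition. %Activity was normalised to no-cell wells (complete cell-killing) and DMSO (no toxicity), and curves were fitted and classified.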
# DT40 TDP1 no CPT: qHTS for Inhibitors of human tyrosyl-DNA phosphodiesterase 1 (TDP1): qHTS in cells in absence of CPT; DT40 Tdp1-/- hTDP1 cells, no CPT, ATP luminescence, 48 h; Potency, µM (top dose mostly 46.2 µM), actives largely listed as inhibitors; hit rate 15% among 420,000; also: nearly all actives have a fitted effect of over 55% in size
#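 A cellular qHTS used chicken DT40 cells lacking endogenous Tdp1 but carrying stably transfected human TDP1. Compounds were applied without camptothecin, and cell growth kinetics were judged by ATP-dependent luminescence after ≥48 hr.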
# ATXN2 expr inh: Primary qHTS for Inhibitors of ATXN expression | HEK-293 ATXN2-luciferase reporter, luminescence, 24 h | Potency, µM (titrated, usually from 57 µM), usual class: inhibitors | hit rate 0.72% among 360,000 | AID 1745845, 2022; also: nearly all actives have a fitted effect of over 55% in size
#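 qHTS (up to 57 uM final) was run with 24 h compound exposure of reporter cells at 37 °C. Each well was multiplexed: SteadyGlo luminescence measured ATXN2-luciferase expression after a fluorogenic Gly-Phe-AFC viability readout (25 uM final).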
# Hits are given with their value; . = inactive; ? = inconclusive; / = no result shown; [ ] = another dose, or the depositor's remark. An excerpt weighted towards active compounds, which were near 17% of everything screened. Calls follow the shape of the dose curve; as a rule, active = well fitted curve in the direction sought with a large enough effect; inconclusive = small, poorly fitted or top-dose-only effect, or another doubt; inactive = no such curve, though single readings can be large; an effect the other way counts as inactive or inconclusive.
SMILES,DT40 TDP1 CPT,TGFb inhibitor,S2 tox,HepG2 tox,DT40 TDP1 no CPT,ATXN2 expr inh
COc1cccc(OC)c1OCCN1CCN(C(c2ccccc2)c2ccccc2)CC1,?,?,.,.,?,.
COCCN(CCOc1cc(C)cc(C)c1)Cc1ccc(Cl)cc1,?,.,.,.,.,.
CC1=NN(C(=O)c2ccc(Cn3cc([N+](=O)[O-])cn3)cc2)C(O)(C(F)(F)F)C1 (centres undefined),1.8µM,?,?,.,3.7µM,.
COc1ccc(NC(C)C(=O)N/N=C/c2ccccc2OCc2ccc(Br)cc2)cc1 (centres undefined),?,.,.,.,22µM,.
CN(CCOc1ccccc1)CC(=O)Nc1cc([N+](=O)[O-])ccc1Cl,.,.,.,.,?,.
Cc1ccc(Cn2c(=N)c(C(=O)NCC3CCCO3)cc3c(=O)n4ccccc4nc32)cc1 (centres undefined),?,.,?,.,?,.
COC(=O)c1ccc(/C=N/NC(=O)CNc2cccc(C)c2)cc1,.,.,.,.,.,.
CN=C(Nc1ccc(C(=O)OC)s1)c1ccc(Cl)cc1,.,.,.,.,.,.
O=C(CNC(c1ccccc1)c1ccccc1)Nc1ccccc1Br,?,.,.,.,?,/
Cc1ccc2cn[nH]c2c1N,.,.,.,.,.,.
Cc1ccc(SCC(=O)Nc2cccc(-c3nnc(-c4ccco4)o3)c2)cc1,18µM,?,.,.,?,.
O=C(N/N=C/c1ccc([N+](=O)[O-])o1)c1cn(-c2ccccc2)nc1-c1ccc(Cl)cc1,?,.,.,.,?,/
CC1=C([N+](=O)[O-])C(c2cccc(Br)c2)C2=C(N1)c1ccccc1C2=O (centres undefined),1.03µM,?,?,.,1.84µM,?
COc1ccccc1/C=N/NC(=O)c1cccc2ccccc12,23.1µM,.,.,.,?,.
O=[N+]([O-])c1ccc(N=Nc2ccc(O)cc2O)cc1,?,?,?,.,.,?
NC(=O)c1ccccc1NC(=O)c1ccccc1Cl,.,.,.,.,?,/
Cc1cccc(NC(=O)c2cc(-c3ccc(C)c(C)c3O)n[nH]2)c1,?,.,.,.,.,.
Cc1cccc(C(=O)NNC(=O)C2CC2)c1,.,.,.,.,.,.
CC(C)Cc1nnc(NC(=O)C2CCCN(C(=O)c3ccc(Cl)cc3)C2)s1 (centres undefined),?,.,.,.,?,/
COc1ccc(C(=O)COC(=O)c2cc(S(=O)(=O)N3CCCCC3)ccc2N2CCOCC2)c(OC)c1,?,.,.,.,?,.
O=C(c1cccc(C(=O)N2CCN(c3ccccc3F)CC2)c1)N1CCN(c2ccccc2F)CC1,?,.,.,.,23µM,.
Cc1ccc(C)n1-n1c(C)nc2scc(-c3cccs3)c2c1=O,?,.,.,.,18µM,.
COc1ccc(-c2[nH]c(-c3ccc(OC)c(OC)c3)nc2SCC(=O)Nc2ccccc2)cc1,16µM,?,?,.,?,.
CSc1oc(-c2ccc(F)cc2)nc1S(=O)(=O)c1ccc(F)cc1,15µM,.,.,.,23µM,.
CCN(CC)CCN(C(=O)CCS(=O)(=O)c1ccccc1)c1nc2c(C)cc(C)cc2s1,16µM,?,/,.,7.3µM,.
SMILES,DT40 TDP1 CPT,TGFb inhibitor,S2 tox,HepG2 tox,DT40 TDP1 no CPT,ATXN2 expr inh
COc1ccc(C2=NS(=O)(=O)N(C)C(C(=O)Nc3cc(C)ccc3O)=C2)cc1OC,7.31µM,.,?,.,5.17µM,.
Cc1ccc(-c2csc3nc[nH]c(=S)c23)cc1,3.26µM,.,?,.,5.17µM,.
COc1ccc(OC)c(NC(=O)CSc2nnnn2C2CCCC2)c1,.,.,.,.,.,.
CC(C)CC(=O)NC(=S)Nc1ccc(NC(=O)c2ccco2)cc1,.,.,.,.,.,.
COc1ccc(NC(=O)N(C)[C@H]2C[C@H]3c4[nH]c5ccc(-c6ccc(OC)cc6)cc5c4CCN3C[C@H]2[C@H](C)O)cc1,?,?,/,.,?,22.4µM
S=C(Nc1ccccc1Oc1ccccc1)NC1CCCC1,?,.,.,.,18µM,/
COc1ccc(CN(C(=O)/C=C/C(=O)c2ccc(OC)cc2O)C(C(=O)NC2CCCCC2)c2ccncc2)cc1 (centres undefined),?,?,?,.,?,.
O=C(O)CCCN1C(=O)c2ccc(C(=O)c3cccc([N+](=O)[O-])c3)cc2C1=O,.,.,.,.,.,.
CCOC(=O)N1CCN(Cc2ccc3c(c2)CN(C(=O)c2noc4c2CCCC4)CCO3)CC1,.[9.04 µM],/,.,/,20.6µM,/
O=S(=O)(c1ccc(NC(=S)Nc2ccccc2)cc1)N1CCOCC1,.,.,.,.,.,.
O=C(CN1C(=O)NC2(CCCC2)C1=O)Nc1nc(-c2ccc(F)c(F)c2)cs1,11.6µM,.,.,.,?,.
C[C@]12c3[nH]c4ccc(Cl)cc4c3CCN1C(=O)[C@@H](CC(=O)NCc1ccco1)C[C@@H]2C(=O)N1CCCCC1,6.5µM,?,?,.,5.8µM,.
CC[C@]12c3[nH]c4ccc(Cl)cc4c3CCN1C(=O)[C@@H](CC(=O)NCCc1ccccn1)C[C@@H]2C(=O)N1CCN(C(=O)C2CC2)CC1,?,.,.,.,?,.
COc1ccccc1CNc1ncnc2c1nc1n2CCCC1,?,.,.,.,8.2µM,.
CO/N=C(\CCC(=O)O)c1cccs1,.,.,.,.,?,/
CCC(=O)c1cc(F)c(N2CCN(C(=O)Cc3ccccc3)CC2)cc1C,21µM,.,.,.,15µM,.
Cc1c(C(=O)N2CCC(C)CC2)oc2ccc3c(c12)C(O)CC1(CCCCC1)O3 (centres undefined),16.4µM,?,?,.,?,.
CCN1CCC(N(Cc2cccc(OC)c2)C(=O)Nc2ccc(C)cc2Cl)CC1,?,.,.,.,18.4µM,.
Cc1ccc(CCNc2ncnc3onc(C)c23)cc1,1.84µM,.,?,.,0.82µM,.
COc1ccccc1N1CCN(C(=S)Nc2cccc(C)c2)CC1,23µM,?,.,.,23µM,.
CC(=O)Nc1ccc(NC(=O)C2Cc3c(-c4cccc(F)c4)ccnc3O2)cc1 (centres undefined),.,.,.,.,.,.
COc1cccc(Nc2nc(C(N)c3ccccc3Cl)cs2)n1 (centres undefined),21µM,?,.,.,15µM,.
C=CCN1C(=O)C(=O)N(CC(=O)NCC(=O)Nc2ccc(F)c(F)c2F)C1=O,.,.,.,.,.,/
CC(C)(C)c1ccc(C(=O)N2CCC2(C)C(=O)NCc2ccc3c(c2)OCO3)cc1 (centres undefined),12µM,.,?,.,9.2µM,.

# High-throughput results: PubChem BioAssay, National Center for Advancing Translational Sciences (NCATS)
